Laboratory results as given in PubChem BioAssay.
Calls of active or inactive are those of the source.

Legend:
[1] = binders of probe aFSTL3 on microarray, primary screen, stem cell growth factor project, biochemical, small-molecule microarray, fluorescence 635/667 (AID 1064); conditions: higher = more signal;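 further: measures binding of the biotinylated anti-FSTL3 antibody to printed compounds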
[2] = binders from COS7 lysate, DM2A8 probe, primary screen, torsin A project, cell lysate, small-molecule microarray, fluorescence 635/667 (AID 1065); conditions: higher = more signal, COS7 lysate expressing mutant human TOR1A
[3] = binders of probe aFGF2 on microarray, primary screen, stem cell growth factor project, biochemical, small-molecule microarray, fluorescence 635/667 (AID 1067); conditions: higher = more signal;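 further: measures binding of biotinylated aFGF2 protein to printed compounds on slides; z-score merges feature fluorescence and signal-to-noise across triplicate slides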
[4] = binders of probe aFGF10 on microarray, primary screen, stem cell growth factor project, biochemical, small-molecule microarray, fluorescence 635/667 (AID 1071); conditions: higher = more signal;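 further: score merges 667 nm spot intensity and signal to noise from triplicate slides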
[5] = target: Neurogenic locus notch homolog protein 2 (Homo sapiens) (UniProt Q04721); test: Notch2 binders on small-molecule microarrays, primary screen, biochemical, small-molecule microarray, 635 nm fluorescence, stem cell growth factors (AID 1073); conditions: Notch2 binding, higher = more signal
[6] = target: Pro-neuregulin-1, membrane-bound isoform (Homo sapiens) (UniProt Q02297); test: NRG1 binders on small-molecule microarrays, primary screen, psychiatric disease protein project, biochemical, small-molecule microarray, fluorescence 635/667 (AID 1075); conditions: NRG1 binding, 635 nm fluorescence, higher = more signal;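 further: score combines 667 nm spot fluorescence with signal to noise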
[7] = tested on: Neuregulin-1 EGF-like domain; test: binders of neuregulin-1 EGF-like domain, primary screen, biochemical, small-molecule microarray, 635 nm fluorescence (AID 1081); conditions: small-molecule microarray binding, higher = more signal;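 further: binding of the protein to compounds printed on small-molecule microarray slides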
[8] = FRG1 promoter luciferase signal modulators, primary screen, FRG1 inhibition for FSHD, cell-based, C2C12 myotubes, firefly/Renilla luciferase, luminescence (AID 1084); conditions: higher = more signal, called active from +8 up or from −8 down
[9] = binders of probe aFST on microarray, primary screen, stem cell growth factor project, biochemical, small-molecule microarray, fluorescence 635/667 (AID 1086); conditions: higher = more signal;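 further: score merges 667 nm fluorescence with signal-to-noise of each printed compound spot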
[10] = binders of probe aHhip on microarray, primary screen, stem cell growth factor project, biochemical, small-molecule microarray, fluorescence 635/667 (AID 1087); conditions: higher = more signal;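 further: score merges spot fluorescence at 667nm with spot signal to noise ratio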
[11] = tested on: PRMT1 (protein arginine N-methyltransferase 1); test: PRMT1 binders on small-molecule microarrays, primary screen, biochemical, small-molecule microarray, 635 nm fluorescence (AID 1088); conditions: small-molecule microarray binding, higher = more signal;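 further: binding of Prmt1 protein to compounds spotted on small-molecule microarray slides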
[12] = yeast growth modulation, basal conditions, primary screen, YJM789 clinical isolate, OD600, 24 h (AID 1089);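 further: growth of clinical yeast isolate S. cerevisiae YJM 789 seeded 1000 cells per well; test concentration not given here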; conditions: S. cerevisiae YJM789 growth, higher = more signal, called active from +8 up or from −8 down
[13] = fission yeast growth modulation, primary screen, strain 972, OD600, 24 h, no modulator (AID 1090);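 further: basal condition with compound alone and no growth modifier present; test concentration not given here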; conditions: S. pombe 972 growth, higher = more signal, called active from +8 up or from −8 down
[14] = S. cerevisiae growth modulation with rapamycin, primary screen, strain BY4716, OD600, 96 h (AID 1091); conditions: higher = more signal, called active from +8 up or from −8 down; further: test concentration not given here
[15] = target: Torsin-1A-interacting protein 2 (Homo sapiens) (UniProt Q8NFQ8); test: LULL1 binders on small-molecule microarray, primary screen, cell lysate, human LULL1 lysate, 635/667 nm fluorescence (AID 1092); conditions: hLULL1 lysate binding, 635 nm fluorescence, higher = more signal;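 further: probe is lysate of COS7 cells overexpressing human LULL1; score merges per-feature 667 nm fluorescence with signal-to-noise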
[16] = E. coli growth modulation, two-sided OD650, primary screen, E. coli filamentation project, strain DRC41, 24 h (AID 1093); conditions: OD650, 24 h, higher = more signal, called active from +8 up or from −8 down;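 further: MC1000 strain lacking acrAB efflux and sulA so SOS filamentation is blocked; test concentration not given here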
[17] = small-molecule microarray binders of probe aLefty2, primary screen, biochemical, biotinylated probe, 635/667 nm fluorescence (AID 1094); conditions: higher = more signal;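 further: score merges spot fluorescence near 667 nm with spot signal-to-noise ratio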
[18] = tested on: Noggin (protein binding on small-molecule microarray); test: Noggin binders on small-molecule microarray, primary screen, biochemical, 635/667 nm fluorescence (AID 1095); conditions: 635 nm fluorescence, higher = more signal;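 further: score merges 667 nm feature fluorescence with signal to noise over triplicate slides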
[19] = target: Neurogenic locus notch homolog protein 3 (Homo sapiens) (UniProt Q9UM47); test: NOTCH3 binders on small-molecule microarray, primary screen, biochemical, 635/667 nm fluorescence (AID 1096); conditions: NOTCH3 binding, 635 nm fluorescence, higher = more signal
[20] = small-molecule microarray binders of probe aEGFR, primary screen, biochemical, biotinylated probe, 635/667 nm fluorescence (AID 1097); conditions: higher = more signal;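 further: probe is a biotinylated anti-EGFR antibody binding compounds printed on slides; score combines fluorescence near 667 nm and signal to noise of each spot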

Chain of Neurogenic locus notch homolog protein 3 (Homo sapiens) (Q9UM47 whole entry, looked up): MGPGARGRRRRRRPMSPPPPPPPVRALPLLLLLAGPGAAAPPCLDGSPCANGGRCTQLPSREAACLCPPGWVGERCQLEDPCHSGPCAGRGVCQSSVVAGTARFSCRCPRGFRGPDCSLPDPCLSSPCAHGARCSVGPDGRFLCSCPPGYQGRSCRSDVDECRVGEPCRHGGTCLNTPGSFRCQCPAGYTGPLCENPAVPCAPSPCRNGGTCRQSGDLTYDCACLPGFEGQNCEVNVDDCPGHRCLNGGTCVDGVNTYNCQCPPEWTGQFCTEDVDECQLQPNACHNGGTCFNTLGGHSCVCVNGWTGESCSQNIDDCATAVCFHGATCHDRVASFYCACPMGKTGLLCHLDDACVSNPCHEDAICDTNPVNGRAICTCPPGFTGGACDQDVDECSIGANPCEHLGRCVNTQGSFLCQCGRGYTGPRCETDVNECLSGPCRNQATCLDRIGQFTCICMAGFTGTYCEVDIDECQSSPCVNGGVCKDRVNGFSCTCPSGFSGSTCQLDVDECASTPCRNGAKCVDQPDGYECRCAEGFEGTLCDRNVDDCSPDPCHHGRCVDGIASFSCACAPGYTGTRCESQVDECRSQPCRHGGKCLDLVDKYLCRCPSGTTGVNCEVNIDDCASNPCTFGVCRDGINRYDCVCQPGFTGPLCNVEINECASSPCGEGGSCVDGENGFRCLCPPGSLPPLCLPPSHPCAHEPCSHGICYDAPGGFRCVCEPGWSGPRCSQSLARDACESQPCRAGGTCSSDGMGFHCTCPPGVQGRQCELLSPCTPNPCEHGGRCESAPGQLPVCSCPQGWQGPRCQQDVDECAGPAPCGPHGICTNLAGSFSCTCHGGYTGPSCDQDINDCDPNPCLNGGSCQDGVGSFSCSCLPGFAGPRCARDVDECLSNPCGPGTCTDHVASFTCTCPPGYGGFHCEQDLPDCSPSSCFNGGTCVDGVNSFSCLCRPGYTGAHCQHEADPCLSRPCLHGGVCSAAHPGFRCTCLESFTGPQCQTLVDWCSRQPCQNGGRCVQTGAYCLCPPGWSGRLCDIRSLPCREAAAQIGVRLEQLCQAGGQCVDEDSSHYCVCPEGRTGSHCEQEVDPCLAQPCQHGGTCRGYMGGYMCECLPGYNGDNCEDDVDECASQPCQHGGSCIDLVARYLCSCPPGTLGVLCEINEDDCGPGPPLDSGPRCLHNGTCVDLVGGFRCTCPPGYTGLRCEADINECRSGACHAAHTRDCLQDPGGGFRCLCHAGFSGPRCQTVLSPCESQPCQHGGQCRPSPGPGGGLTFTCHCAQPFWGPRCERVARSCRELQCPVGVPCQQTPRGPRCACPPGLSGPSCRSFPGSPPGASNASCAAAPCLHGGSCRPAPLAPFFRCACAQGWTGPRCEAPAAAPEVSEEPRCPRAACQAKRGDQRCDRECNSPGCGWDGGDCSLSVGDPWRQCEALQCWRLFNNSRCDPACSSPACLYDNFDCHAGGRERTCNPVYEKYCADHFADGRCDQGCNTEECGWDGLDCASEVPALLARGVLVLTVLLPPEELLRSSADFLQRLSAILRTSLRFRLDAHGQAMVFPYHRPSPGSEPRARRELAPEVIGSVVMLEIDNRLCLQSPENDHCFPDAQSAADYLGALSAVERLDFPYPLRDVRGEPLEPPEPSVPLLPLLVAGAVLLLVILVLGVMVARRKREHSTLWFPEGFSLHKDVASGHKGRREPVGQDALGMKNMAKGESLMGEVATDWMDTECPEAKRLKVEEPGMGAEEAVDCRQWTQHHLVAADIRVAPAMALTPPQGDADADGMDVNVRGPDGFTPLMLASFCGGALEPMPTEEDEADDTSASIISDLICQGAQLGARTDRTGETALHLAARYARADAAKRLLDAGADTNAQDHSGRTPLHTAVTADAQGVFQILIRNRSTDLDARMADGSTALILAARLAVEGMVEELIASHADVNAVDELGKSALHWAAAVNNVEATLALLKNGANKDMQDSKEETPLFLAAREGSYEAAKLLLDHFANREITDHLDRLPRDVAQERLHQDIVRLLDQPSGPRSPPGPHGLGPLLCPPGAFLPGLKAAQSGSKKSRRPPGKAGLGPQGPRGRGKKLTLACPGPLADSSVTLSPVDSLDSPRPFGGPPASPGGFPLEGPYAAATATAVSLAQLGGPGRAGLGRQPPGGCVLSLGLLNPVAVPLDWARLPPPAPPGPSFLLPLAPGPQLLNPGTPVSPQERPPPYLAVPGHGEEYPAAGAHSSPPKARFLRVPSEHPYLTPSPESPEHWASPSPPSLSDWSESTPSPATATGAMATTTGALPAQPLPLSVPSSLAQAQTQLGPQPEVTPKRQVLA
Chain of Pro-neuregulin-1, membrane-bound isoform (Homo sapiens) (Q02297 whole entry, looked up, the tested form may be a part, canonical isoform): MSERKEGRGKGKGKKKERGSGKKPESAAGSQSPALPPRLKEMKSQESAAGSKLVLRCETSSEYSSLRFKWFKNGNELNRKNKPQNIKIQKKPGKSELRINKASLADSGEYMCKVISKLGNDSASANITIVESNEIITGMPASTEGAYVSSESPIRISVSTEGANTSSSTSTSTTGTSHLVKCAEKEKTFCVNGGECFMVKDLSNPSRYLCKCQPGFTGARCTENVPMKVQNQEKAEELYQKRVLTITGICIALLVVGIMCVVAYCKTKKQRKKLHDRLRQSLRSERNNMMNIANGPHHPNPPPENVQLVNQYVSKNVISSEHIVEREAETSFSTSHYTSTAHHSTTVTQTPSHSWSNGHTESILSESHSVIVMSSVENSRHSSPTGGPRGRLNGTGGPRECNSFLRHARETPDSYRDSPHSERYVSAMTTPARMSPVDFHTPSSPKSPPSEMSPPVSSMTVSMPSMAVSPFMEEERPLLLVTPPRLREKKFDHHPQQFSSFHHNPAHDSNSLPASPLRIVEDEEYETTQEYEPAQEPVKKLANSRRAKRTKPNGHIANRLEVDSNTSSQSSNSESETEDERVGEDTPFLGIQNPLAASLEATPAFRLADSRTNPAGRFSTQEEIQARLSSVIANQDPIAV
Chain of Torsin-1A-interacting protein 2 (Homo sapiens) (Q8NFQ8 whole entry, looked up): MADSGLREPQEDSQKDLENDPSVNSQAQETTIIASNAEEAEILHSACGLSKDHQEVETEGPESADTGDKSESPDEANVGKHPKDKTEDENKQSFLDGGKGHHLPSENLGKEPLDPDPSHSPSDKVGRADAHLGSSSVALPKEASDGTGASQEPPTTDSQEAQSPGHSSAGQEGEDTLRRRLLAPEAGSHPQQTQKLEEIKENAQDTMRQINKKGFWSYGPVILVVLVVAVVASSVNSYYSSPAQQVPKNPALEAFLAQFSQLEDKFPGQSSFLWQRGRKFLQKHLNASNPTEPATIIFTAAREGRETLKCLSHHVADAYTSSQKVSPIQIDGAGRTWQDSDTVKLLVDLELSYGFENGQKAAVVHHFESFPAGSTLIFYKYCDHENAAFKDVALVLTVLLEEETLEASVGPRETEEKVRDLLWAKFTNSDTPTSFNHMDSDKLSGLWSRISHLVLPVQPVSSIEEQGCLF

Row | Structure (SMILES) | composite z-score [1] | composite z-score [2] | composite z-score [3] | composite z-score [4] | composite z-score [5] | composite z-score [6] | composite z-score [7] | z-score [8] | composite z-score [9] | composite z-score [10] | composite z-score [11] | z-score [12] | z-score [13] | z-score [14] | composite z-score [15] | z-score [16] | composite z-score [17] | composite z-score [18] | composite z-score [19] | composite z-score [20]
1 | C=C(CCCC)/C(=C/C[C@@H](OC(=O)c1ccncc1)c1ccc(CO)o1)c1cnc2ccccc2c1 | -0.297 | 0.702 | 0.0263 | 1.08 | 1.59 | 0.786 | 0.743 | -0.452 (inactive) | 0.972 | 0.224 | 1.54 | 0.396 (inactive) | -2.43 (inactive) | 0.322 (inactive) | 2.54 | 1.25 (inactive) | 0.0561 | 1.64 | 1.02 | 0.0071
2 | C[C@@H]1NC(=O)[C@H](Cc2ccccc2)NC(=O)[C@@]23C(=O)N[C@@H](Cc4ccccc4)C2[C@H](C)[C@@]2(C)O[C@H]2C3/C=C/C/C=C\CNC1=O (stereo not given in full) | -0.191 | -0.0483 | -0.111 | 0.0009 | -0.315 | -0.318 | -0.603 | -0.225 (inactive) | -0.784 | 0.122 | -0.747 | 0.723 (inactive) | 0.0909 (inactive) | 0.937 (inactive) | -1.73 | -1.38 (inactive) | -0.174 | 0.0939 | -0.769 | -0.171
3 | C=CCOC(=O)[C@@H]1[C@H]2C(=O)O[C@H](c3ccccc3)[C@H](c3ccccc3)N2[C@H](c2ccc(OCCOC(=O)[C@H]3C[C@H]4C(=O)N[C@@H](CCCCNC(C)=O)C(=O)N4[C@H]3c3ccc(O)cc3)cc2)[C@@]12C(=O)Nc1ccc(I)cc12 | -0.583 | 0.242 | 0.0435 | 0.536 | 0.5 | 1.24 | 1.17 | 0.46 (inactive) | -0.0007 | 0.158 | 1.55 | 1.38 (inactive) | 0.802 (inactive) | 4.48 (inactive) | 1.39 | -0.428 (inactive) | -0.0974 | 1.66 | 1.07 | 0.0333
4 | O=C(NCC(F)(F)F)[C@@H]1c2ccccc2C(=O)N(Cc2ccccc2Cl)[C@H]1c1ccc(CO)cc1 | 1.39 | -0.338 | -0.0964 | -0.601 | -1.37 | -0.341 | 1.39 | -1.3 (inactive) | 0.214 | -0.47 | -0.809 | -0.896 (inactive) | -0.243 (inactive) | 0.0061 (inactive) | 1.18 | 0.939 (inactive) | -0.605 | -1.5 | -1.14 | -0.0721
5 | C=CCC1=C[C@H]2[C@H]([C@@H]3C=C[C@]2(CC=C)C(=O)[C@]32CO2)[C@@]2(CO2)C1=O | 0.076 | 1.28 | -0.034 | 0.612 | 0.333 | -0.35 | 0.319 | -1.52 (inactive) | 0.501 | 0.0542 | 0.388 | 0.683 (inactive) | -21.2 (active) | -4.1 (inactive) | 0.756 | 2.54 (inactive) | 0.233 | 1.65 | 0.183 | 0.148
6 | CC(=O)NCCCC[C@@H]1NC(=O)[C@@H]2C[C@H](C(=O)NCCCCCNC(=O)CS)[C@H](c3ccc(O)cc3)N2C1=O | 0.123 | -0.383 | -0.226 | -1.38 | -0.83 | 0.0942 | 1.15 | -1.14 (inactive) | -0.735 | -0.388 | 0.483 | -2.05 (inactive) | -1.83 (inactive) | -1.55 (inactive) | -0.0471 | 2.99 (inactive) | -0.149 | 1.11 | 0.108 | -0.212
7 | COCCOC(=O)N1C(=O)[C@@]2(c3cc(C#CCNC(N)=O)ccc31)[C@H](c1ccccc1OCCO)N1[C@H](c3ccccc3)[C@H](c3ccccc3)OC(=O)[C@H]1[C@@H]2C(=O)NC[C@H](O)c1ccccc1 | -0.342 | 1.27 | -0.0083 | 0.658 | 0.472 | 1.54 | 1.21 | -0.163 (inactive) | 0.512 | -0.0672 | 1.53 | 2.75 (inactive) | 2.09 (inactive) | 6.12 (inactive) | 3.01 | 0.589 (inactive) | -0.0977 | 1.12 | 1.1 | -0.065
8 | CC/C=C/C(=O)N(C[C@@H]1CCCO1)[C@@H]1CC(C(=O)NCCO)=C[C@H](Oc2c(I)cc(CO)cc2OC)[C@H]1O | -0.329 | 0.51 | -0.22 | 0.629 | 0.347 | 0.06 | 0.366 | -1.24 (inactive) | -0.176 | -0.0994 | 0.505 | -0.811 (inactive) | -1.79 (inactive) | -1.91 (inactive) | 1.69 | -0.159 (inactive) | 0.0612 | -0.294 | -0.155 | -0.191
9 | CO[C@H]1O[C@H](CO)[C@@H](OC(=O)Nc2ccccc2)[C@H](OC(=O)Nc2ccc3c(c2)OCO3)[C@@H]1OC(=O)Nc1ccc2c(c1)OCO2 | 0.304 | 1.66 | -0.0784 | 0.158 | 0.288 | 1.77 | 1.29 | 2.25 (inactive) | 0.474 | -0.191 | 1.53 | 0.058 (inactive) | -0.1 (inactive) | 3.14 (inactive) | 2.62 | 1.67 (inactive) | -0.0591 | -0.0087 | 0.845 | -0.117
10 | COC(=O)[C@@]1(Cc2ccccc2)[C@H]2c3cc(C(=O)N4CCCC4)n(CCN4CNCC4=O)c3C[C@H]2CN1C(=O)c1ccccc1 | 0.243 | 1.35 | 0.106 | 0.598 | 1.4 | 1.71 | 1.37 | 1.41 (inactive) | 0.604 | 0.209 | -0.337 | -0.465 (inactive) | 0.826 (inactive) | -0.153 (inactive) | 1.93 | -0.0756 (inactive) | 0.154 | -0.113 | 0.494 | -0.013
